# Experimental data: PubChem BioAssay AID720532 (National Center for Advancing Translational Sciences (NCATS), 2013)
# Several values for one entry are separate records, joined by “and”; a condition that tells them apart may be missing. Equal entries are not always repeated. Among all 18,000 compounds or so, about 1,200 (6.7%) were called active. About 16% were inconclusive and are not listed. The call rests on the fitted dose curve; tested in HEK293 cells. Many of the other results were omitted from the sample, so actives are more common in it than they were.
# Test: qHTS for Inhibitors of binding or entry into cells for Marburg Virus
# Conditions: Marburg virus pseudotype entry/binding inhibition, cell-based; series mostly up to 49.2 µM; activity change, negative = inhibition: at the top concentration
# On the % scale 0 is the no-effect control and ±100 the full control effect; potency means the concentration at half of the fitted maximal effect.
Compound,"activity change, negative = inhibition",Potency
CC(C)[C@H]1CC[C@@H](C)C[C@H]1O,-12.9% (inactive),–
COc1cc2c(c(OC)c1OC)CC(C)=C(C)CC2NC(=O)C(F)(F)F (stereo unspecified),-9.07% [at 8.59 µM] (inactive),–
CC(C)C(NS(=O)(=O)c1ccc(-c2ccc(Br)cc2)cc1)C(=O)O (stereo unspecified),inactive,–
COc1ccccc1C1CN(CCNC(=O)C2=CCCC2)Cc2ccccc2O1 (stereo unspecified),inactive,–
CCCCCCCC[C@@H](O)/C=C/C=C/C=C\[C@@H](O)CCCC(=O)O,0.476% (inactive),–
COc1cccc([C@@H]2Oc3ccc(Br)cc3C(=O)[C@H]2OC(=O)NCCc2ccc(OC)c(OC)c2)c1,52.3% (inactive),–
COc1ccc(C2CC(=O)Oc3ccc(C(C)(C)C)cc32)cc1 (stereo unspecified),4.9% (inactive),–
CCCCCCN1C[C@@H](O)[C@H](n2cc(C3CC3)nn2)C[C@H]1c1ccccc1,-14.4% (inactive),–
COc1ccc(CNS(=O)(=O)c2cc(Br)ccc2Br)cc1,18.8% (inactive),–
COc1cc(OC)c2c(c1Cl)OC1(C2=O)C(O)=CC(=O)CC1C (stereo unspecified),-5.71% (inactive),–
COCCN1C(=O)N[C@@H](CCc2ccccc2)[C@H](C(C)=O)[C@H]1C,-2.21% [at 8.59 µM] (inactive),–
COC(=O)Nc1nc2ccc(Oc3ccc(NC(=O)Nc4cccc(Cl)c4)cc3)cc2[nH]1,–,4.99 µM (active)
COc1ccc(CC(N)C(=O)NC2C(O)[C@H](n3cnc4c(N(C)C)ncnc43)O[C@@H]2CO)cc1 (stereo partly specified),–,3.98 µM (active)
CC(=O)OC[C@H]1O[C@H](C#CC2=CCCCC2)C=C[C@H]1OC(C)=O,-20.8% [at 8.59 µM] (inactive),–
COc1ccc(C[C@H](N)C(=O)N[C@@H]2[C@H](O)[C@H](n3cnc4c(N(C)C)ncnc43)O[C@@H]2CO)cc1,–,2.24 µM (active)
COc1ccc([C@]23Cc4ccccc4[C@H](O2)c2c(c4ccc(OC)cc4oc2=O)O3)cc1,-9.62% [at 8.59 µM] (inactive),–
CO/N=C(\C(=O)N[C@@H]1C(=O)N2C(C(=O)O)=C(C[N+]3(C)CCCC3)CS[C@H]12)c1csc(N)n1,19.5% (inactive),–
CNCC[C@H](Oc1ccc(C(F)(F)F)cc1)c1ccccc1,–,3.98 µM (active) and 8.91 µM (active)
C/C=C/C1=C(C(=O)O)N2C(=O)[C@@H](NC(=O)[C@H](N)c3ccc(O)cc3)[C@H]2SC1,inactive,–
CCC(C(=O)OCCN(CC)CC)c1ccccc1 (stereo unspecified),2.21% (inactive),–
C=CCN(Cc1ccc([N+](=O)[O-])cc1)S(=O)(=O)C=C,-5.13% (inactive),–

Compound,"activity change, negative = inhibition",Potency
COc1ccc(-c2c(C)cc3oc(=O)cc(-c4ccccc4)c3c2C)cc1F,0.588% (inactive),–
NNc1nnc(Cc2ccncc2)c2ccccc12,–,11.2 µM (active)
CCCCC/C=C\C/C=C\C/C=C\CCCCCCC(N)=O,-17.1% (inactive),–
CC(C)(Cc1c[nH]c2ccc(Cl)cc12)NCCOc1ccccc1OCC1CC1,–,11.2 µM (active) and 8.91 µM (active)
CCOC(=O)C1=C(C(=O)OCC)C(C(=O)OCC)N(S(=O)(=O)C(F)(F)F)c2ccccc21 (stereo unspecified),4.82% (inactive),–
CCN1C(=S)NC(c2cccc(C(F)(F)F)c2)C(C(=O)OC)=C1C (stereo unspecified),95.8% [at 8.59 µM] (inactive),–
C#CCNc1ccc2c(c1)OC[C@@H](C)NS2(=O)=O,20.1% (inactive),–
CC(C)(CO)CNC(=O)c1ccc2[nH]c(O)c(N=Nc3ccc(S(N)(=O)=O)cc3)c2c1,inactive,–
CCCCC/C=C\C/C=C\C/C=C\CCCCC(=O)NCC(=O)O,6.5% (inactive),–
COC(=O)C12C[C@H](C)C3C(C)C(c4ccccc4C31)N2C(=O)C(F)(F)F (stereo partly specified),-25.2% [at 8.59 µM] (inactive),–
COC(=O)CCCC1=CC2=C(c3ccccc3)C(=O)C(C)(OC(=O)C3CCCC3)C(=O)C2=CN1c1ccc(OC)cc1 (stereo unspecified),-5.26% [at 8.59 µM] (inactive),–
CCCCN1CC(COCc2ccccc2)OCCS1(=O)=O (stereo unspecified),8.55% (inactive),–
Cc1cc(N(C)C)nc(Cl)n1,9.23% (inactive),–
S=C(NCCCc1cnc[nH]1)NCCCN(Cc1ccc(Cl)c(Cl)c1)c1ccc(Br)cn1,–,20 µM (active)
CC(C)(C)OC(=O)NCCCC1=CC2=CC(=O)C(C)(OC(=O)c3ccco3)C(=O)C2=CO1 (stereo unspecified),-1.5% (inactive),–
Nc1ccc2c3c(cccc13)C(=O)NC2=O,17.5% (inactive),–
COC(=O)C(C(=O)OC)[C@@H](NC=O)c1ccccc1,-11% (inactive),–
COC(=O)[C@@]1(C=C[C@@H](C)[C@H](OC)c2ccccc2Br)[C@@H]2Oc3ccccc3[C@@H]21,4.01% [at 8.59 µM] (inactive),–
COc1ccc(Nc2ncnc3ccc(OC)cc23)cc1,15.2% (inactive),–
COC(=O)Nc1nc2ccc(Sc3ccccc3)cc2[nH]1,-40.1% [at 17.8 µM] (inactive),–
